The values below come from PubChem BioAssay (NCI).

SMILES strings stand for the structures. The panel holds about 83,000 compounds, 20% with a hit somewhere; the sample as a whole holds those more often.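 Negative percent growth values reflect cell death: -40 means 40% of the cells present at the start died, and -100 means all died.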 A number with no mark means an inactive call. The source made the active and inactive calls. The calls were made as follows: active = growth percent below 10; inactive = the rest.

Test systems include T-47D breast; BT-549 breast; MDA-MB-435 melanoma; SW-620 colon; MCF7 breast; HCT-116 colon; HCC-2998 colon; KM12 colon.
Holding throughout (assay): NCI-60 one-dose screen, 48 h (100 = growth as untreated, 0 = no growth, -100 = all killed)
Details in all cases: 10 µM unless noted

`CCN(CC)CCn1c2ccc(OC)cc2c2sc3cc(O)ccc3c(=O)c21`: the growth in the experiment with T-47D breast was 62.5%; with BT-549 breast, 62.7%; with MDA-MB-435 melanoma, 48.8%; in the experiment with SW-620 colon, 13.3%; in the experiment with MCF7 breast, 9.43% (active); with HCT-116 colon it was 14.2%. Besides, the values for the growth in the experiment on HCC-2998 colon and with KM12 colon were 28.2% and 24.6%, respectively.

Regarding `CN1CCN(c2ccc(NC3=CC(=O)c4ncncc4C3=O)cc2)CC1`, the growth with T-47D breast is -48.2% (active); in the experiment on BT-549 breast it was -90.9% (active); in the experiment with MDA-MB-435 melanoma, -90.3% (active); in the experiment on SW-620 colon, -64.1% (active); in the experiment with MCF7 breast, -64.3% (active); in the experiment with HCT-116 colon, -53.6% (active). Moreover, the results for the growth in the experiment on HCC-2998 colon and with KM12 colon were -78.2% (active) and -75.9% (active), respectively.

`Clc1ccc(-c2nc(C(Cl)Cl)nc3cc(-c4ccccc4)nn23)cc1`: the growth was 55.3% in the experiment on T-47D breast; 89% in the experiment on BT-549 breast; 37.9% in the experiment on MDA-MB-435 melanoma; -5.43% (active) in the experiment with SW-620 colon; 24.8% with MCF7 breast; 23.1% in the experiment on HCT-116 colon. In addition, the growth in the experiment on HCC-2998 colon is -53.7% (active); in the experiment on KM12 colon, 3.35% (active).

`COc1ccc(-c2nc(SCC(=O)Nc3nc4ccc(C)cc4s3)[nH]c(=O)c2C#N)cc1OC`: the growth in the experiment with T-47D breast was 94.8%; with BT-549 breast it was 97.8%; in the experiment on MDA-MB-435 melanoma, 101%; in the experiment with SW-620 colon it was 96.2%; with MCF7 breast, 95.6%; in the experiment with HCT-116 colon, 94.8%. The values for the growth in the experiment with HCC-2998 colon and in the experiment on KM12 colon were 105% and 102%, respectively.

As to `COc1ccc(OC)c(Nc2nnc(-c3cc(OC)c(OC)c(OC)c3)o2)c1`, the growth is 82.2% with T-47D breast; 88.8% in the experiment with BT-549 breast; 102% with MDA-MB-435 melanoma; 108% in the experiment on SW-620 colon; 105% with MCF7 breast; 103% in the experiment with HCT-116 colon. Moreover, the growth with HCC-2998 colon was 103%; in the experiment with KM12 colon it was 94.6%.

Turning to `Nc1nc(C(=O)N/N=C/c2ccc(F)cc2)nn1-c1ccc(S(N)(=O)=O)cc1`, the growth in the experiment with T-47D breast is 99.3%; in the experiment with BT-549 breast, 114%; with MDA-MB-435 melanoma, 100%; with SW-620 colon it was 99.2%; in the experiment with MCF7 breast it was 98.8%; in the experiment with HCT-116 colon, 101%. For the same compound, the growth in the experiment on HCC-2998 colon is 107%; in the experiment on KM12 colon, 96.7%.

As for `COC(=O)/C(CCC=C(C)C)=C1\[C@@H](OC(C)=O)C[C@@]2(C)[C@H]1C/C(=N/O)[C@H]1[C@@]3(C)CC/C(=N\O)[C@@H](C)[C@@H]3CC[C@@]12C`, the growth in the experiment on T-47D breast was 82.9%; with BT-549 breast, 95.5%; in the experiment with MDA-MB-435 melanoma, 98.6%; in the experiment on SW-620 colon, 106%; in the experiment with MCF7 breast, 55.1%; in the experiment with HCT-116 colon, 101%. Besides, the growth is 110% with HCC-2998 colon and 103% in the experiment on KM12 colon.

In the case of `CC(=O)c1sc(-c2ccc(F)cc2)cc1O`, the growth in the experiment with T-47D breast is 98.4%; in the experiment on BT-549 breast, 93.8%; in the experiment on MDA-MB-435 melanoma it was 96.1%; in the experiment on SW-620 colon, 106%; with MCF7 breast it was 94.5%; in the experiment on HCT-116 colon, 95.3%. Besides, the growth in the experiment with HCC-2998 colon was 103%; with KM12 colon, 95.6%.

As to `CCOC(=O)CNC1=C(Cl)C(=O)N(Cc2ccc(Cl)cc2)C1=O`, the growth in the experiment on T-47D breast was 93.3%; in the experiment with BT-549 breast, 109%; in the experiment on MDA-MB-435 melanoma it was 105%; in the experiment with SW-620 colon it was 99.8%; in the experiment with MCF7 breast it was 99.7%; with HCT-116 colon, 102%. Besides, the figures for the growth in the experiment with HCC-2998 colon and with KM12 colon were 103% and 110%, respectively.

For the compound `COc1ccc(CN2C(=O)OC(C)(COC(C)=O)C2=O)cc1` (stereo not given), the growth in the experiment with T-47D breast was 91.9%; in the experiment on BT-549 breast, 107%; in the experiment on MDA-MB-435 melanoma it was 107%; in the experiment with SW-620 colon, 107%; with MCF7 breast it was 96.3%; in the experiment on HCT-116 colon, 93.5%. Further, the growth is 100% in the experiment on HCC-2998 colon and 112% with KM12 colon.

For `CC(=O)O[C@H]1CC[C@]2(C)[C@H]3CC=C4[C@@H]5CC(C)(C)CC[C@]5(C(=O)N5CCN(CCC#N)CC5)CC[C@@]4(C)[C@]3(C)CC[C@H]2C1(C)C`, the growth in the experiment with T-47D breast was 29%; with BT-549 breast, 40.9%; in the experiment with MDA-MB-435 melanoma, 31.5%; in the experiment on SW-620 colon it was 19.4%; in the experiment with MCF7 breast, 11.6%; in the experiment with HCT-116 colon, -2.33% (active). Further, the growth was 47.7% with HCC-2998 colon and 28.6% in the experiment on KM12 colon.

Regarding `Cc1ccc(C(=O)c2ccc(CC(=O)N/N=C/c3cccc(O)c3O)n2C)cc1`, the growth was 25.9% with T-47D breast; 45.8% with BT-549 breast; 61.1% in the experiment on MDA-MB-435 melanoma; 34.3% in the experiment on SW-620 colon; 16.1% in the experiment on MCF7 breast; 30.8% in the experiment on HCT-116 colon. The growth was 70.6% in the experiment on HCC-2998 colon and 44.2% with KM12 colon.

For the compound `COc1ccc2c(c1)c(-c1nc(-c3ccc4ccccc4c3)cs1)cn2C`, the growth in the experiment with T-47D breast is 58%; with BT-549 breast, 89%; in the experiment with MDA-MB-435 melanoma, 70.1%; in the experiment with SW-620 colon, 73.4%; in the experiment on MCF7 breast, 30.8%; with HCT-116 colon, 87.9%. Further, the growth in the experiment with HCC-2998 colon was 99.5%; with KM12 colon it was 67.4%.

Take `COc1ccc2cc(C(=O)N3CCC([C@@H](C)C(=O)NCc4ccc5c(c4)OCO5)CC3)[nH]c2c1`: the growth was 17.3% [50 µM] with T-47D breast; 16% [50 µM] in the experiment with BT-549 breast; 65.9% [50 µM] with MDA-MB-435 melanoma; 103% [50 µM] in the experiment on SW-620 colon; 46.8% [50 µM] in the experiment with MCF7 breast; 33.6% [50 µM] in the experiment with HCT-116 colon. For the same compound, the growth with HCC-2998 colon was 83% [50 µM]; in the experiment on KM12 colon, 79.1% [50 µM].

As to `Oc1c(I)cc(I)cc1CN(Cc1ccccn1)Cc1ccccn1`, the growth in the experiment on T-47D breast was 22.4%; in the experiment on BT-549 breast, 30.7%; in the experiment with MDA-MB-435 melanoma it was 35.6%; with SW-620 colon, 22.2%; in the experiment on MCF7 breast, 13.4%; in the experiment with HCT-116 colon, 18.1%. For the same compound, the figures for the growth with HCC-2998 colon and with KM12 colon were 35.1% and 26.8%, respectively.
